# Measurements from PubChem BioAssay AID1159580 (chemical genetic matrix, 2015).
# Where “and” joins values, the source holds several entries; their conditions need not be identical. Equal entries are not always repeated. Out of some 5,500 compounds screened, about 2,000 (36%) were called active. About 18% were inconclusive and are not listed. The list shows a part of the results. A number with no mark means an inactive call. No stated cut-off is given here; in the data, active means normalized growth mostly below about 0.91 (no sharp cut-off); inconclusive means no clear call, values can overlap the other calls; inactive means mostly above about 0.92.
# Assay: chemical genetic growth profiling, strain panel (AID 1159580);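 further: tested at 20 µM; growth read once vehicle control cultures reached saturation at 30 °C; 1 = growth at the plate median or of vehicle wells; lower values mean less growth of the strain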
# Conditions: S. cerevisiae deletion strains, growth OD
# [1] = locus YBR229C, strain ROT2, active compounds read low
# [2] = locus YDL101C, strain DUN1, active compounds read low
# [3] = locus YDR150W, strain NUM1, active compounds read low
# [4] = locus YEL061C, strain CIN8, active compounds read low
# [5] = locus YGR078C, strain PAC10, active compounds read low
# [6] = locus YHR030C, strain SLT2, active compounds read low
# [7] = locus YJR043C, strain POL32, active compounds read low
# [8] = locus YLR039C, strain RIC1, active compounds read low
# [9] = locus YLR262C, strain YPT6, active compounds read low
# [10] = locus YMR307W, strain GAS1, active compounds read low
# [11] = locus YHR079C, strain IRE1, active compounds read low
# [12] = locus YJL095W, strain BCK1, active compounds read low
# [13] = locus YJR066W, strain TOR1, active compounds read low
# [14] = locus YLR113W, strain HOG1, active compounds read low
# [15] = locus YNL183C, strain NPR1, active compounds read low
# [16] = locus YOR061W, strain CKA2, active compounds read low
# [17] = locus YOR231W, strain MKK1, active compounds read low
# [18] = locus YPL256C, strain CLN2, active compounds read low
smiles,measurement,setting,value
CN(C)/C=C1/C(=O)NN=C1CSc1ccccn1,normalized growth,"locus YAL013W, strain DEP1, active compounds read low",1
same,normalized growth,[1],0.999
same,normalized growth,"locus YCL061C, strain MRC1, active compounds read low",1.03
same,normalized growth,[2],1.03
same,normalized growth,[3],1.04
same,normalized growth,[4],0.999
same,normalized growth,[5],1.02
same,normalized growth,[6],1.09
same,normalized growth,"locus YHR087W, strain rtc3, active compounds read low",0.948
same,normalized growth,[7],1.02
same,normalized growth,"locus YJR075W, strain HOC1, active compounds read low",1.01
same,normalized growth,"locus YKL190W, strain CNB1, active compounds read low",1.02
same,normalized growth,[8],1.11
same,normalized growth,"locus YLR058C, strain SHM2 (second series), active compounds read low",0.974
same,normalized growth,"locus YLR085C, strain ARP6, active compounds read low",1.05
same,normalized growth,[9],1.02
same,normalized growth,"locus YML094W, strain GIM5, active compounds read low",1.01
same,normalized growth,"locus YMR219W, strain ESC1, active compounds read low",0.982
same,normalized growth,"locus YMR263W, strain SAP30, active compounds read low",1.01
same,normalized growth,[10],1.07
same,normalized growth,"locus YNL153C, strain GIM3, active compounds read low",1.03
same,normalized growth,"locus YNL298W, strain CLA4 (second series), active compounds read low",1.04
same,normalized growth,"locus YNL322C, strain KRE1, active compounds read low",0.985
same,normalized growth,"locus YNR030W, strain Alg12, active compounds read low",1.01
same,normalized growth,"locus YPL055C, strain LGE1, active compounds read low",0.972
same,normalized growth,"locus YPL241C, strain CIN2, active compounds read low",1
same,normalized growth,"locus YPR135W, strain CTF4, active compounds read low",1.09
O=C(Nc1cc2c(s1)-c1cc(Cl)ccc1SC2)Oc1ccccc1,normalized growth,"locus YAR019C, strain CDC15, active compounds read low",0.977
same,normalized growth,"locus YBL105C, strain PKC1, active compounds read low",1.01
same,normalized growth,"locus YBR135W, strain CKS1, active compounds read low",1.01
same,normalized growth,"locus YBR136W, strain MEC1, active compounds read low",0.995
same,normalized growth,"locus YBR160W, strain CDC28, active compounds read low",0.99
same,normalized growth,"locus YDL017W, strain CDC7, active compounds read low",1.01
same,normalized growth,"locus YDL028C, strain MPS1, active compounds read low",0.984
same,normalized growth,[2],0.989
same,normalized growth,"locus YDL108W, strain KIN28, active compounds read low",0.986
same,normalized growth,"locus YDL132W, strain cdc53, active compounds read low",1
same,normalized growth,"locus YDL214C, strain PRR2, active compounds read low",0.928
same,normalized growth,"locus YDR052C, strain DBF4, active compounds read low",0.997
same,normalized growth,"locus YDR054C, strain cdc34, active compounds read low",0.999
same,normalized growth,"locus YDR226W, strain ADK1, active compounds read low",1
same,normalized growth,"locus YDR477W, strain SNF1, active compounds read low",0.964
same,normalized growth,"locus YER123W, strain YCK3, active compounds read low",0.936
same,normalized growth,"locus YER133W, strain GLC7, active compounds read low",0.972
same,normalized growth,"locus YFL009W, strain cdc4, active compounds read low",0.997
same,normalized growth,"locus YFL029C, strain CAK1, active compounds read low",0.978
same,normalized growth,"locus YFR003C, strain YPI1, active compounds read low",0.998
same,normalized growth,"locus YFR019W, strain FAB1, active compounds read low",0.927
same,normalized growth,"locus YFR028C, strain CDC14, active compounds read low",1
same,normalized growth,"locus YGR040W, strain KSS1, active compounds read low",0.97
same,normalized growth,"locus YGR052W, strain FMP48, active compounds read low",1.01
same,normalized growth,"locus YGR092W, strain DBF2, active compounds read low",0.966
same,normalized growth,[6],0.911
same,normalized growth,[11],0.939
same,normalized growth,"locus YHR082C, strain KSP1, active compounds read low",0.962
same,normalized growth,"locus YHR205W, strain SCH9, active compounds read low",0.914
same,normalized growth,"locus YIL147C, strain SLN1, active compounds read low",0.994
same,normalized growth,[12],0.927
same,normalized growth,"locus YJL128C, strain PBS2, active compounds read low",1.02
same,normalized growth,"locus YJL157C, strain FAR1, active compounds read low",0.959
same,normalized growth,"locus YJR016C, strain ILV3, active compounds read low",0.999
same,normalized growth,"locus YJR066W, strain TOR1 (second series), active compounds read low",0.946
same,normalized growth,[13],0.951
same,normalized growth,"locus YKL048C, strain ELM1, active compounds read low",0.98
same,normalized growth,"locus YKL067W, strain YNK1, active compounds read low",0.946
same,normalized growth,"locus YKL101W, strain HSL1, active compounds read low",0.953
same,normalized growth,"locus YKL193C, strain SDS22, active compounds read low",1.01
same,normalized growth,"locus YKL203C, strain TOR2, active compounds read low",1.01
same,normalized growth,[14],0.849 (active)
same,normalized growth,"locus YLR133W, strain CKI1, active compounds read low",0.938
same,normalized growth,"locus YLR403W, strain SFP1, active compounds read low",0.946
same,normalized growth,"locus YML070W, strain DAK1, active compounds read low",0.957
same,normalized growth,"locus YMR001C, strain CDC5, active compounds read low",1
same,normalized growth,"locus YMR205C, strain PFK2 (second series), active compounds read low",0.966
same,normalized growth,"locus YMR277W, strain FCP1, active compounds read low",0.999
same,normalized growth,"locus YNL006W, strain LST8, active compounds read low",0.99
same,normalized growth,"locus YNL020C, strain ARK1, active compounds read low",0.938
same,normalized growth,"locus YNL161W, strain CBK1, active compounds read low",0.993
same,normalized growth,[15],0.941
same,normalized growth,"locus YNL207W, strain RIO2, active compounds read low",0.997
same,normalized growth,"locus YNL222W, strain SSU72, active compounds read low",1.01
same,normalized growth,"locus YNL307C, strain MCK1 (second series), active compounds read low",0.949
same,normalized growth,"locus YOL078W, strain AVO1, active compounds read low",1
same,normalized growth,"locus YOL136C, strain PFK27, active compounds read low",0.914
same,normalized growth,[16],0.934
same,normalized growth,"locus YOR119C, strain RIO1, active compounds read low",0.988
same,normalized growth,[17],0.949
same,normalized growth,"locus YOR329C, strain SCD5, active compounds read low",1
same,normalized growth,"locus YPL031C, strain PHO85, active compounds read low",0.963
same,normalized growth,"locus YPL153C, strain RAD53, active compounds read low",0.968
same,normalized growth,"locus YPL204W, strain HRR25, active compounds read low",0.959
same,normalized growth,"locus YPL209C, strain IPL1, active compounds read low",1
same,normalized growth,[18],0.912
same,normalized growth,"locus YPR025C, strain CCL1, active compounds read low",1.01
same,normalized growth,"locus YPR106W, strain ISR1, active compounds read low",0.997
same,normalized growth,"locus YPR111W, strain DBF20, active compounds read low",1.01
same,normalized growth,"strain NNK1, active compounds read low",1
same,normalized growth,"strain TSCII, active compounds read low",1
COc1cccc(O)c1O,normalized growth,"locus YBR021W, strain FUR4, active compounds read low",1.02
same,normalized growth,[1],1.04
same,normalized growth,"locus YCL029C, strain bik1, active compounds read low",1
same,normalized growth,"locus YDL035C, strain GPR1, active compounds read low",1.03
same,normalized growth,"locus YDL074C, strain BRE1, active compounds read low",1.01
same,normalized growth,[2],1.01
same,normalized growth,"locus YDL134C, strain PPH21, active compounds read low",1.08
same,normalized growth,"locus YDL185W, strain tfp1, active compounds read low",1.01
same,normalized growth,"locus YDL192W, strain arf1, active compounds read low",1
same,normalized growth,"locus YDR101C, strain arx1, active compounds read low",1.01
same,normalized growth,[3],1.04
same,normalized growth,"locus YDR162C, strain NBP2, active compounds read low",1.07
same,normalized growth,"locus YDR318W, strain mcm21, active compounds read low",1
same,normalized growth,"locus YDR388W, active compounds read low",1.01
same,normalized growth,"locus YDR502C, strain sam2, active compounds read low",1.01
same,normalized growth,[4],1.02
same,normalized growth,"locus YER110C, active compounds read low",0.996
same,normalized growth,"locus YER155C, strain BEM2, active compounds read low",1.04
same,normalized growth,"locus YER167W, strain BCK2, active compounds read low",1.05
same,normalized growth,"locus YGL078C, strain dbp3, active compounds read low",1.01
same,normalized growth,"locus YGL086W, strain mad1, active compounds read low",0.999
same,normalized growth,"locus YGL248W, strain PDE1, active compounds read low",1.03
same,normalized growth,[5],1.05
same,normalized growth,"locus YGR135W, strain pre9, active compounds read low",0.976
same,normalized growth,"locus YGR252W, strain gcn5, active compounds read low",0.936
same,normalized growth,[6],1.03 and 0.988
same,normalized growth,"locus YHR079C, strain IRE1 (second series), active compounds read low",1.02
same,normalized growth,[11],0.999
same,normalized growth,"locus YHR094C, strain hxt1, active compounds read low",1
same,normalized growth,"locus YHR129C, strain ARP1, active compounds read low",1.02
same,normalized growth,"locus YHR200W, strain rpn10, active compounds read low",1
same,normalized growth,"locus YIL066C, strain RNR3, active compounds read low",1.06
same,normalized growth,"locus YIL073C, strain SPO22, active compounds read low",1.03
same,normalized growth,"locus YIL125W, strain kgd1, active compounds read low",1
same,normalized growth,"locus YIR030C, strain dcg1, active compounds read low",1.04
same,normalized growth,[12],1.02 and 0.997
same,normalized growth,"locus YJL134W, strain LCB3, active compounds read low",1.03
same,normalized growth,"locus YJL168C, strain set2, active compounds read low",1
same,normalized growth,"locus YJL187C, strain SWE1 (second series), active compounds read low",0.976
same,normalized growth,[7],1.04
same,normalized growth,[13],0.925
same,normalized growth,"locus YKL009W, strain mrt4, active compounds read low",1.01
same,normalized growth,"locus YKL068W, active compounds read low",1.01
same,normalized growth,"locus YKL085W, strain MDH1 (second series), active compounds read low",1.02
same,normalized growth,"locus YKL085W, strain MDH1, active compounds read low",1.02
same,normalized growth,"locus YKR001C, strain vps1, active compounds read low",1.02
same,normalized growth,[8],1.17
same,normalized growth,"locus YLR058C, strain SHM2, active compounds read low",0.995
same,normalized growth,"locus YLR102C, strain apc9, active compounds read low",0.995
same,normalized growth,[14],0.989
same,normalized growth,[9],1.15
same,normalized growth,"locus YLR268W, strain sec22, active compounds read low",0.989
same,normalized growth,"locus YLR330W, strain CHS5, active compounds read low",1.03
same,normalized growth,"locus YLR342W, strain FKS1 (second series), active compounds read low",1.01
same,normalized growth,"locus YLR371W, strain rom2, active compounds read low",1
same,normalized growth,"locus YLR418C, strain cdc73, active compounds read low",1.01
same,normalized growth,"locus YML016C, strain PPZ1, active compounds read low",1.03
same,normalized growth,"locus YML032C, strain rad52, active compounds read low",1.01
same,normalized growth,"locus YML124C, strain tub3, active compounds read low",1.01
same,normalized growth,"locus YMR078C, strain ctf18, active compounds read low",0.99
same,normalized growth,"locus YMR223W, strain ubp8, active compounds read low",0.997
same,normalized growth,[10],1.09
same,normalized growth,"locus YNL067W, strain RPL9B, active compounds read low",1.05
same,normalized growth,[15],0.926
same,normalized growth,"locus YNL233W, strain BNI4, active compounds read low",1.05
same,normalized growth,"locus YNL250W, strain rad50, active compounds read low",0.996
same,normalized growth,"locus YNL271C, strain bni1, active compounds read low",0.994
same,normalized growth,"locus YNL298W, strain CLA4, active compounds read low",0.99
same,normalized growth,"locus YNL307C, strain MCK1, active compounds read low",1.01
same,normalized growth,"locus YNR052C, strain pop2, active compounds read low",1.01
same,normalized growth,"locus YOL006C, strain TOP1, active compounds read low",1.27
same,normalized growth,"locus YOL012C, strain htz1",0.899
same,normalized growth,"locus YOL147C, strain pex11, active compounds read low",1
same,normalized growth,[16],1.02
same,normalized growth,"locus YOR069W, strain VPS5, active compounds read low",1.02
same,normalized growth,"locus YOR136W, strain idh2, active compounds read low",0.994
same,normalized growth,"locus YOR144C, strain elg1, active compounds read low",1.01
same,normalized growth,"locus YOR184W, strain ser1, active compounds read low",1.02
same,normalized growth,[17],1.01
same,normalized growth,"locus YOR316C, strain cot1, active compounds read low",0.995
same,normalized growth,[18],0.994
same,normalized growth,"locus YPR119W, strain clb2, active compounds read low",1.02
same,normalized growth,"locus YPR141C, strain kar3, active compounds read low",1.01
same,normalized growth,"locus YPR163C, strain tif3, active compounds read low",0.978
same,normalized growth,"locus YPR167C, strain met16, active compounds read low",1.02
same,normalized growth,"strain wtn01, active compounds read low",0.997
